Only some compounds are listed: those with a hit (about 21% of all), similar ones and a draw of the others.
CHX counter: affects cycloheximide protein synthesis inhibition readout, counter-screen | cell reporter, cycloheximide protein synthesis inhibition counterscreen | actives 12% (n = 300,000) | AID 2314 | max response, %; in the data active = max response mostly above about 13%, no sharp cut-off; inactive = mostly below about 14%; note: read at 38.3 µM for the half of the compounds with a filed dose; 0% is about no effect
Shiga toxin inh: blocks Shiga toxin action in Vero cells | inhibition, % at 38.7 µM | actives 9.2% (n = 290,000) | Vero cells, Shiga toxin protein synthesis inhibition reporter; in the data active = inhibition mostly above about 28%, no sharp cut-off; inactive = mostly below about 43%; note: 0% is about no effect
Pf growth 96h: P. falciparum growth inhibition at 96 hour, primary screen for plastid delayed-death inhibitors; P. falciparum luciferase reporter growth, 96 h; Potency, µM (series often up to 28.7 µM), for the others: top-dose activity change, negative = inhibition, most hits filed as inhibitors; actives 6.9% (n = 320,000); AID 504834; note: potency is the fitted concentration of half-maximal effect; % is set by controls: 0 for no effect and ±100 for the full control effect
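Plates of compound plus infected erythrocytes (2% hematocrit, 0.05% parasitemia final) incubate 96 hours, 37 C, 5% CO2. Detection reagent added; reduced luminescence from the parasites' luciferase reporter flags inhibition.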
NS1 inh: influenza NS1 inhibition. Potency, µM (titrated, usually from 46.1 µM), without a hit: at the top dose activity, positive = more growth. actives 0.4% (n = 270,000); calls by dose curve; note: potency is the fitted concentration of half-maximal effect; actives are rising curves; nearly all actives have a fitted effect of over 50% in size
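Compounds were scored for reversing the slow growth caused by influenza A NS1 in S. cerevisiae, measured by optical density at 600 nm. Assay medium contained 2% galactose at pH 6.0; NS1-free yeast of the same strain were the positive control.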
Pf growth 48h: inhibits P. falciparum growth in the first generation, 48 h. Potency, µM (series often up to 28.7 µM), inactives show at the highest dose activity change, negative = inhibition, usual class: inhibitors. P. falciparum luciferase growth in erythrocytes, 48 h. actives 5.9% (n = 310,000); note: potency is the fitted concentration of half-maximal effect; % is set by controls: 0 for no effect and ±100 for the full control effect
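Growth was read as firefly luciferase luminescence after a 48 h, 37 C, 5% CO2 exposure of compounds to reporter-bearing P. falciparum cultures (0.1% parasitemia, 2% hematocrit final) in Albumax-supplemented RPMI 1640.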
Giardia FBPA inh: inhibitors of Giardia lamblia fructose-1,6-bisphosphate aldolase; A8B2U2; purified Giardia FBPA; Potency, µM (doses to about 59.6 µM), for inactives: top-dose activity, negative = inhibition, actives largely listed as inhibitors; actives 0.71% (n = 290,000); AID 2451; note: potency is the fitted concentration of half-maximal effect; % is set by controls: 0 for no effect and ±100 for the full control effect; nearly all actives have a fitted effect of over 55% in size
Target sequence (A8B2U2 whole entry, looked up): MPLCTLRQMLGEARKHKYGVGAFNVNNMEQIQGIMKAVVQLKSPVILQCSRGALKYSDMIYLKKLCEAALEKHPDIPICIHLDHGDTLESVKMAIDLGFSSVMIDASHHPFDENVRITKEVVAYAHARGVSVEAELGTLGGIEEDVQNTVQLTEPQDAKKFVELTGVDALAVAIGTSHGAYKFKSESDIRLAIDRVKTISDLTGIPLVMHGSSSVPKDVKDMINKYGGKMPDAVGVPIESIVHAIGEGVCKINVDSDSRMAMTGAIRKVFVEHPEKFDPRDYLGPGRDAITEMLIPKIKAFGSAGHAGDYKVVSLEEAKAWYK
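Giardia FBPA (40 nM reagent) was preincubated 10 min at RT with compound (up to 57.5 uM final), then substrate plus GAPDH/TPI/NAD/arsenate coupling system with diaphorase/resazurin was added; resorufin fluorescence (525/598 nm) was read after 20 min.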
Numbers without * were called inactive; [ ] = remark or other dose. Unless noted, calls come from the whole dose curve; as a rule, active = well fitted curve in the direction sought with a large enough effect; inconclusive = small, poorly fitted or top-dose-only effect, or another doubt; inactive = no such curve, though single readings can be large; an effect the other way counts as inactive or inconclusive.

Results for O=C(NN1C(=O)C2C3CCC(O3)C2C1=O)c1ccco1 (centres undefined) ?
CHX counter: -3; Shiga toxin inh: -8; Pf growth 96h: inconclusive; NS1 inh: 10%; Pf growth 48h: -3%; Giardia FBPA inh: 2%

What do the screens show for `CN1CCN(C(=O)C2=C[C@@H](c3ccc(Br)cc3)C[C@@H](OCc3ccc(CO)cc3)O2)CC1`?
CHX counter: -2; Shiga toxin inh: -12; Pf growth 96h: inconclusive; NS1 inh: 0%; Pf growth 48h: inconclusive; Giardia FBPA inh: 2%

What do the screens show for `CCS(=O)(=O)NCc1ccc2c(c1)cc(C)n2C`?
CHX counter: -2; Shiga toxin inh: -2; Pf growth 96h: 6.6µM*; NS1 inh: 11%; Pf growth 48h: inconclusive; Giardia FBPA inh: -25%

How did Cc1ccccc1-c1cc(NCCN2CCOCC2)ncn1 do in these assays?
Giardia FBPA inh: 0%

How did Cc1nnc(NC(=O)CSc2nccn2Cc2ccc(F)cc2)s1 do in these assays?
CHX counter: -8; Shiga toxin inh: -2; Pf growth 96h: inconclusive; NS1 inh: 13%; Pf growth 48h: -10%

How did Cc1ccc(CN2C3CCCC2CC(NC(=O)c2ccc(F)cc2)C3)cc1 (centres undefined) do in these assays?
CHX counter: 2; Shiga toxin inh: -11; Pf growth 96h: 25%; NS1 inh: -10%; Pf growth 48h: 10µM*; Giardia FBPA inh: -7%

What do the screens show for `CCOC(=O)N1CCN(c2cc(NCCC(=O)O)c3c4c(onc24)-c2ccccc2C3=O)CC1`?
CHX counter: 5; Shiga toxin inh: 8; Pf growth 96h: -5%; NS1 inh: -8%; Pf growth 48h: 8.3µM*; Giardia FBPA inh: 5.6µM*

How did COc1cc(C2C(C#N)=C(N)N(N(C)C)C3=C2C(=O)CC(C)(C)C3)ccc1O (centres undefined) do in these assays?
CHX counter: -1; Shiga toxin inh: 4; Pf growth 96h: 84%; NS1 inh: -1%; Pf growth 48h: -16%; Giardia FBPA inh: -24%

Results for CCN(CC)S(=O)(=O)c1ccc(N2CCOCC2)c(NC(=O)C2=COCCO2)c1 ?
CHX counter: -3; Shiga toxin inh: -30; Pf growth 96h: 2.1µM*; NS1 inh: 3%; Pf growth 48h: 3.3µM*

What do the screens show for `Cc1cc(=O)oc2c3c(cc(OCC(=O)Nc4cccnc4)c12)OC(C)(C)CC3`?
CHX counter: -6; Shiga toxin inh: -5; Pf growth 96h: 1.3µM*; NS1 inh: 1%; Pf growth 48h: -24%; Giardia FBPA inh: 2%

What do the screens show for `COc1ccccc1C(=O)NC(=O)COC(=O)c1ccc([N+](=O)[O-])cc1`?
Pf growth 96h: -4%; Pf growth 48h: 17%

What do the screens show for `CN(Cc1nccs1)C(=O)c1cc(COc2cccc3cnccc23)on1`?
CHX counter: 5; Shiga toxin inh: -6; Pf growth 96h: inconclusive; NS1 inh: -11%; Pf growth 48h: -2%

How did CC(=O)NN1C(=O)c2ccccc2NC1c1ccccc1O (centres undefined) do in these assays?
CHX counter: -4; Shiga toxin inh: -5; Pf growth 96h: 25%; NS1 inh: 4%; Pf growth 48h: -23%[0.00184 µM]; Giardia FBPA inh: 4%

What do the screens show for `CN(Cc1c(F)cccc1Cl)C(=O)CCc1c[nH]c2ccccc12`?
CHX counter: 7; Shiga toxin inh: 11; Pf growth 96h: inconclusive; NS1 inh: -5%; Pf growth 48h: -14%; Giardia FBPA inh: 2%

Results for CC(Oc1ccccc1)C(=O)N=C1SC2CS(=O)(=O)CC2N1c1cccc(F)c1 (centres undefined) ?
CHX counter: -1; Shiga toxin inh: 4; Pf growth 96h: -16%; NS1 inh: 5%; Pf growth 48h: -16%

How did Cc1nc(-c2ccc(Cl)cc2)sc1C1(C)CC(c2cccc([N+](=O)[O-])c2)=NO1 (centres undefined) do in these assays?
CHX counter: 18*; Shiga toxin inh: 17; Pf growth 96h: 57%; NS1 inh: -7%; Pf growth 48h: 1%; Giardia FBPA inh: 4%

Results for O=C(Nc1cccs1)Nc1cccnc1Cl ?
CHX counter: 60*; Shiga toxin inh: 59*; Pf growth 96h: 311%; NS1 inh: -3%; Pf growth 48h: 14%; Giardia FBPA inh: 16%

What do the screens show for `Cc1ncc([N+](=O)[O-])n1CC(=O)Nc1cc(Cl)ccc1Cl`?
CHX counter: -8; Shiga toxin inh: -2; Pf growth 96h: 6%; NS1 inh: -1%; Pf growth 48h: 10%[0.00184 µM]; Giardia FBPA inh: -10%

What do the screens show for `CC(C)c1ccc(N2C(=O)CC(Sc3nc4ccccc4o3)C2=O)cc1` (centres undefined)?
CHX counter: 15*; Shiga toxin inh: 10; Pf growth 96h: inconclusive; NS1 inh: -5%; Pf growth 48h: 37%; Giardia FBPA inh: -26%

What do the screens show for `O=C(N/N=C/c1ccc(Cl)c([N+](=O)[O-])c1)c1cnccn1`?
CHX counter: 1; Shiga toxin inh: 25; Pf growth 96h: 5%; NS1 inh: -6%; Pf growth 48h: -2%; Giardia FBPA inh: -19%

Screening data from PubChem BioAssay.
